Experimental data from PubChem BioAssay AID686979 (National Center for Advancing Translational Sciences (NCATS), 2013).
The campaign covered roughly 420,000 compounds. About 50,000 (12%) were called active. About 26% were inconclusive and are not listed. Only a selection was taken, and actives are over-represented in it overall. Values without a mark were called inactive. Calls follow the shape of the dose curve; as a rule, active = well fitted inhibition curve with a large enough effect; inconclusive = small, poorly fitted or top-dose-only effect; inactive = flat fitted curve, though single readings scatter.

assay: qHTS for Inhibitors of human tyrosyl-DNA phosphodiesterase 1 (TDP1): qHTS in cells in presence of CPT; conditions: chicken DT40 Tdp1-/-;hTDP1 cells + 20 nM CPT, ATP luminescence, 48 h; series mostly up to 46.2 µM; activity change, negative = growth inhibition: at the top concentration; also: nearly all actives have a fitted effect of over 55% in size
Outline: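 Chicken DT40 Tdp1-/- cells stably complemented with human TDP1 were seeded at 400 cells/well in medium containing 20 nM camptothecin, exposed to pin-transferred compounds, and grown at 37 °C for at least 48 hr. Viability was read as ATP luminescence.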
% is scaled to controls: 0 for no effect and ±100 for the full control effect; potency is read from the fitted curve at half-maximal effect.

SMILES	activity change, negative = growth inhibition [%]	Potency
OC(CBr)C[n+]1cccc2cc(Br)ccc21 (stereo not given)		4.47 µM (active)
COc1ccc(CCNC(=S)NC(=O)/C=C/c2ccc(C)cc2)cc1OC	-23.2	
COc1ccc(NS(=O)(=O)c2cccc3nsnc23)cc1Cl	12.3	
Cc1ccc(CNC(=O)CC(NC(=O)c2ccccc2)c2ccccc2)cc1 (stereo not given)	-3.51	
O=C(Nc1cccc(F)c1)c1cc(-c2ccco2)nc2ccccc12	1.56	
Cc1ccc(C)c(NS(=O)(=O)c2c(C)[nH]c(C)c2C(=O)N2CCCCC2)c1	-4.6	
COc1ccccc1-n1c(C)nc2cc(C(=O)NCc3ccc4c(c3)OCO4)ccc21	-2.89	
COc1ccc(C2=NOC(C(=O)NCc3ccco3)C2)cc1OC (stereo not given)		2.59 µM (active)
Cc1ccc(CN(CC(=O)NCC2CCCO2)S(=O)(=O)c2ccc(C)cc2)cc1 (stereo not given)	-0.912	
CCNS(=O)(=O)c1ccc(NC(=O)CSc2nc(-c3ccco3)cc(C(F)(F)F)n2)cc1		7.31 µM (active)
COc1ccccc1C1=CC(=O)CCC1	-2.66	
Cc1nc2cnc(Nc3ccccc3)nc2n(Cc2ccc(F)cc2)c1=O	-13.7	
CN1CCN(NC(=O)Nc2ccc(Br)cc2)CC1	-4.59	
COc1ccc(-c2cn3nc(N4CCCC(C(=O)NCCCOC(C)C)C4)sc3n2)cc1 (stereo not given)		13 µM (active)
COc1ccc(Cl)cc1NC(=O)CCN1CCOCC1	7.94	
COc1ccccc1NC(=O)C(CC(=O)O)Cc1cc(C)cc(C)c1 (stereo not given)	-8.16	
CCc1noc(C)c1C(=O)NNC(=O)c1ccc(F)cc1	-18.6	
Cc1ccccc1CNC(=O)CCCn1nc(C)c2sc3ccccc3c2c1=O		18.4 µM (active)
CCCCCC1CC(COc2ccccc2)OC1=O (stereo not given)	6.66	
O=C(NCc1cccnc1)c1nc(-c2cccs2)no1	14.9	
CCc1ccc(NC(=O)CS(=O)CC(=O)N2CCN(c3ccccc3F)CC2)cc1 (stereo not given)	3.72	
COC(=O)[C@]12CCCCC=C1N(Cc1ccccc1)C(=O)[C@H](CC(=O)NCc1ccc(C)o1)C2		inactive
O=C(c1cnn(-c2ccc(Cl)cc2)c1)c1ccccc1O	-19.7	
CC(NC(=O)C(C)(C)C)C(c1cccs1)N1CCN(Cc2ccccc2)CC1 (stereo not given)		20.6 µM (active)
CC(C)(C)CC(=O)Nc1nc(C(N)Cc2ccc(C(F)(F)F)cc2)cs1 (stereo not given)		23.1 µM (active)

SMILES	activity change, negative = growth inhibition [%]	Potency
CCOC(=O)c1ccccc1CN1C(=O)c2ccccc2S1(=O)=O	0.131	
Cc1cccc(NC(=O)COC(=O)c2ccccc2OCc2cccc(Br)c2)c1		17.8 µM (active)
CC(C)OC(=O)CN1CCN(c2ccc(Cl)cc2)CC1	-10	
CCN(Cc1ccccc1)S(=O)(=O)c1cc2c3c(c1)CCN3C(=O)CC2	-22	
COc1ccc(Nc2cc(C)nc(-n3nc(C)cc3C)n2)cc1		0.517 µM (active)
Cc1c(NC(=O)CCCOc2ccccc2)cccc1[N+](=O)[O-]	-6	
O=C1c2ccccc2C(=O)c2c1cccc2N1CCN(CCO)CC1	-17.2	
O=C(Nc1ccc2ccccc2c1)/C(=C\c1ccc2c(c1)OCO2)NC(=O)c1ccco1	1.81	
O=C(O)CC(CC(=O)N1CCOCC1)c1ccccc1 (stereo not given)	3.43	
Cc1ccc(CSCC2Nc3ccc(C(=O)N4CCN(c5ccc(F)cc5)CC4)cc3NC2=O)cc1 (stereo not given)		16.4 µM (active)
C#CCOCCOCCOCCNc1nc(N2CCN(C(=O)Cn3cc(CCO)nn3)CC2)nc(N2CCN(C(=O)[C@H](CCCCN)n3cc(CCCC)nn3)CC2)n1	0.815	
CC(=O)c1nn(-c2ccccc2)c(=Nc2ccccc2)cc1C	-5.14	
O=C(CN(Cc1ccccc1)C(=O)CCC(=O)Nc1ccccn1)NCCc1ccccc1	-26.5	
CCOC(=O)c1cnc(SC)nc1Sc1ccc(Cl)cc1Cl	-26.7	
O=C1CCN(CCCc2ccccc2)CCN1CCO	3.81	
CN(C)C(CNC(=O)c1cc2ccccc2o1)c1ccccc1 (stereo not given)	-8	
O=S(=O)(O)c1nc2ccccc2n1Cc1ccc(Cl)cc1	0.399	
CCn1ncc(CNC(=O)C2(C)CC2(Br)Br)c1C (stereo not given)	0.642	
Cc1ccc(CCNC(=O)CN2C(=O)CSc3ccc(S(=O)(=O)N4CCOCC4)cc32)cc1	-30.8	
Cc1ccc(CNC(=O)CCN2C(=O)[C@@H]3Cc4ccccc4CN3C2=O)cc1	-1.28	
CCn1c(COc2ccccc2)nnc1SCC(=O)NCc1ccco1	-0.143	
Cc1ccc(CNC(=O)Cn2cnc3c(NCc4ccccc4)ncnc32)o1		18.4 µM (active)
Cc1oc2cc(Br)c(O)c(Br)c2c1C(=O)c1ccccc1	10.4	
O=C(CCN1CCCCC1)Nc1ccc(F)c(F)c1	1.1	
COc1ccc(OCCCC(=O)NCCc2ccccc2)cc1	-3.96	
